Reference: the supplement of paper PMC3484114
± gives the standard deviation.

The molecules below were run on OVCAR-3-derived ovarian cancer stem-like cells (spheroids) (assay: cell growth relative to untreated control; higher = more growth (less inhibition)). Conditions: 2.29 µM; 96 h.
Outline: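 OVCAR-3 spheroid-derived stem-like cells were trypsin-dissociated, seeded at 50,000 cells/mL in stem cell medium in ultra-low attachment 96-well plates and preincubated 24 h. Compounds were then added at 2.29 uM for 96 h at 37°C, 5% CO2, in 4 replicate wells. Viability was read as TOX8 resazurin fluorescence (ex 560/em 590 nm) after 4 h. Percent growth was calculated relative to untreated wells after blank subtraction and Grubbs outlier removal.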

| SMILES | cell growth [%] |
| --- | --- |
| O=S1(=O)OCCOS(=O)(=O)C1Cc1ccccc1 | 93.4 ± 15 |
| CC(=O)/C(C)=N/NC(=O)c1ccccc1O | 98.3 ± 20 |
| S=c1nc[nH]c2nc[nH]c12 | 95.2 ± 8.4 |
| CO[C@H]1/C=C\C=C(/C)C(=O)NC2=CC(=O)C(N)=C(C[C@@H](C)C[C@H](OC)[C@H](O)[C@@H](C)/C=C(\C)[C@@H]1OC(N)=O)C2=O | 29.6 ± 4.9 |
| [O-][S+]1c2ccccc2N=C(c2cccc3ccccc23)CC1c1cccc2ccccc12 (configuration not stated) | 84.1 ± 16 |
| CCC1CN2CCc3cc(OC)c(OC)cc3C2CC1CC1c2cc(OC)c(OC)cc2CCN1C(=O)C1CCCN1C(=O)OCc1ccccc1 (configuration not stated) | 122 ± 21 |
| Cc1c(Cl)ccc2c1NC(=O)C2(O)C(C(=O)c1ccccc1)c1ccccc1 (configuration not stated) | 107 ± 48 |
| Cc1cc2cc3cc(C)c(N)cc3nc2cc1N | 40.2 ± 5.5 |
| O=Cc1cc([N+](=O)[O-])no1 | 115 ± 26 |
| Cc1cccc(Cl)c1NC(=O)/C=C/c1ccccc1 | 102 ± 14 |
| COc1nc(N)nc2nc[nH]c12 | 91.9 ± 17 |
| CC(C)CCCCCCCCCCCCC(=O)NCC(=O)N[C@@H]1[C@@H](O)[C@H](O)[C@@H](Nc2ncnc3nc[nH]c23)O[C@H]1[C@@H](O)CO | 13.2 ± 4.3 |
| [N-]=[N+]=Nc1ccc2c(c1)Sc1ccccc1N2CCCCN1CCN(Cc2ccc(C(=O)c3ccccc3)cc2)CC1 | 95.1 ± 13 |
| O=C(CCCN1CCC(C(O)c2ccc(F)cc2)CC1)c1ccc(F)cc1 (configuration not stated) | 99.7 ± 22 |
| CC(=O)OCc1c2ccccc2c(C)c2c1cc(F)c1ccccc12 | 85.4 ± 9.4 |
| Cc1cc(O)c(/C=N/C(N)=S)c(=O)o1 | 92.5 ± 14 |
| CNC(=O)c1cc(NC(=O)N(CCC#N)CCN(C(=O)N[C@@H](Cc2ccccc2)C(=O)N[C@@H](CC(C)C)C(=O)NC)c2ccccc2)ccc1OC | 98.9 ± 15 |
